FMDV inh = foot and mouth disease virus antiviral activity. FMDV antiviral cell-based qHTS. Potency, µM (series often up to 57.9 µM), usual class: inhibitors. 410,000 tested, 1.2% active. AID 1159524; calls by dose curve; tested in HEK293T cells; further: read-out not given here; nearly all actives have a fitted effect of over 45% in size
Sm TGR inh = S. mansoni TGR enzyme inhibition; Potency, µM (highest dose often 114 µM), actives largely listed as inhibitors; purified TGR, DTNB reduction, TNB absorbance 405 nm; 360,000 tested, 3% active; Q962Y6; further: nearly all actives have a fitted effect of over 60% in size
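TGR 20 nM + NADPH 100 uM (dispensed conc.), cpd preinc 15 min RT; start with NADPH (500 uM addition) then DTNB (15 mM addition). Kinetic TNB absorbance, 405 nm filter. Four-parameter Hill fit across titration.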
Tb PYK inh = T. brucei pyruvate kinase inhibition | Q57TT1 | TbPYK enzyme, Kinase-Glo Plus ATP luminescence, 45 min | Potency, µM (top dose mostly 76.8 µM), hits mostly inhibitors | 410,000 tested, 0.12% active; further: nearly all actives have a fitted effect of over 50% in size
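TbPYK + substrate in 50 mM TEA pH 7.2, 100 mM KCl, 10 mM MgCl2, 0.05% BSA, 0.01% Tween-20; cpd pinned; ADP 130 uM final; 45 min RT; Kinase-Glo Plus 10 min; luminescence endpoint.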
RE007 growth inh = less growth of the S. pombe RE007 Vpr strain; S. pombe RE007 Vpr strain, BacTiter-Glo ATP luminescence, 24 h; AID 651644; Potency, µM (top dose mostly 92.2 µM), actives largely listed as inhibitors; 360,000 tested, 0.21% active; active means well fitted falling curve with a large enough effect; inconclusive means small, poorly fitted or top-dose-only effect; inactive means no such curve, though single readings can be large or run the other way; further: nearly all actives have a fitted effect of over 50% in size
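Fission yeast RE007 carrying one integrated HIV-1 vpr copy, seeded at OD 0.01 in PMG+AL medium with 23 nL pinned compound. Grown 24 h at 30 degrees; viability read by BacTiter-Glo luminescence after 5 min.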
Of the large screens only hits and unclear results are named; the others gave an inactive call. An excerpt weighted towards active compounds, which were near 3.7% of everything screened. Unless noted, the call rests on the fitted dose curve; in most records, active means well fitted curve in the direction sought with a large enough effect; inconclusive means small, poorly fitted or top-dose-only effect, or another doubt; inactive means no such curve, though single readings can be large; an effect the other way counts as inactive or inconclusive.

Cc1cc(C)nc(-c2cccc3c2OC(CNC(=O)c2ccc(Cn4nc(C)cc4C)cc2)C3)n1 (stereo not drawn)	none (no result: Sm TGR inh, Tb PYK inh, RE007 growth inh)
Cc1nc2ccccc2n1/N=C/c1ccc([N+](=O)[O-])o1	RE007 growth inh inconclusive (no result: FMDV inh, Sm TGR inh)
O=C(Nc1nc2ccccc2[nH]1)c1ccc(F)cc1	FMDV inh 20µM
COc1ccc(CNC(=O)/C=C/c2ccco2)cc1OC	Sm TGR inh 3.16µM
CC1=CC(C)(C)N2C(=O)C3(SCC(=O)N3c3ccc(F)cc3)c3cc(C)cc1c32 (stereo not drawn)	FMDV inh 18µM
Cc1ccc(CNC(=O)CCS(=O)(=O)c2cccc3nonc23)cc1	Sm TGR inh 25µM
CN(C)c1cccc(C(=O)NCC2Cc3cccc(-c4cncnc4)c3O2)c1 (stereo not drawn)	none (no result: Sm TGR inh, Tb PYK inh, RE007 growth inh)
CCCOc1ccc(C2Nc3cccc4cccc(c34)N2)cc1	Sm TGR inh 14µM
CC(Sc1nnc(Cc2cccs2)n1C1CCCCC1)C(=O)N1CCc2ccccc21 (stereo not drawn)	none
Cc1ccc(-n2c(-c3ccccc3)n[nH]c2=S)c(C)c1	Tb PYK inh 11µM
CCOC(=O)N1CCC2(CC1)C(C#N)=C(N)Oc1c2sc2nc(C)cc(C)c12	none (no result: FMDV inh)
C=CCSc1nc2ccccc2n1C(=O)/C=C/c1ccc(OC)c(OC)c1	FMDV inh inconclusive
Cc1nc(Sc2ccc(Br)cc2)c(C#N)c(C)c1[N+](=O)[O-]	FMDV inh 20µM
COc1cc(NS(=O)(=O)c2ccc(NC(=S)NC(=O)c3ccc(F)c(F)c3)cc2)nc(OC)n1	Sm TGR inh 22.4µM
Cc1ccc(Cn2c(CN3CCC(C(=O)NCCc4ccccc4)CC3)cc3ccccc32)cc1	none (no result: RE007 growth inh)
O=C(CC(=O)c1ccccc1)Nc1cccc([N+](=O)[O-])c1	none (no result: Sm TGR inh)
Cc1ccc(-c2csc(/C(C#N)=C(\O)CCl)n2)cc1	Sm TGR inh 18µM
O=C(Nc1ccc(Cl)cc1C(=O)NCc1cccnc1)c1ccco1	none
CC1CCN(CC(=O)NNC(=O)c2cccc(Br)c2)CC1	none
Cc1ccc(OCC(=O)N/N=C/C=C/c2ccco2)cc1C	Sm TGR inh 50µM
COC(=O)c1ccc(Cn2c(=O)cc(C(F)(F)F)c3c(C)nn(C)c32)cc1	none (no result: RE007 growth inh)
CC1=NN(c2ccc(Cl)cc2)C(=O)/C1=C\c1cccn1-c1ccc(S(N)(=O)=O)cc1	FMDV inh 39.8µM (no result: RE007 growth inh)
Cc1ccc(C(=O)N2CCOc3ccc(CN4CCN(Cc5ccccn5)CC4)cc3C2)cc1	none (no result: Sm TGR inh, Tb PYK inh, RE007 growth inh)
CCOC(=O)/C(=C/c1ccc(OC(F)F)cc1)C1=Nn2c(nnc2-c2ccc(Cl)cc2)SC1	FMDV inh 13µM (no result: Sm TGR inh)
CCSc1nc2ccccc2n1C(=O)/C=C/c1ccc(OC)c(OC)c1	FMDV inh 20µM (no result: RE007 growth inh)
COc1c2c(cc3oc(=O)ccc13)OC(C)(C)C=C2	none
Cc1cccc(Nc2n[nH]c(=S)s2)c1C	Tb PYK inh inconclusive (no result: FMDV inh)
N#CCCN1CCN(C(=S)c2ccc(-c3ccc(Cl)cc3)o2)CC1	none
COC(=O)N1C(=O)[C@@](CC(C)C)(c2ccccc2)N1C(=O)OC	Sm TGR inh 3.55µM (no result: FMDV inh, Tb PYK inh, RE007 growth inh)
O=C(/C=C/c1ccco1)NCC1(c2ccccc2)CCCC1	Sm TGR inh 7.94µM
COc1cccc(CNc2cccc3cccnc23)c1O	none
Cc1cccc(CS(=O)(=O)Cc2ccc(C(=O)NCc3ccccc3)o2)c1	Sm TGR inh 45µM
Cc1cccc(N2C(=O)CCSC23C(=O)N(Cc2ccc(F)cc2)c2ccccc23)c1 (stereo not drawn)	FMDV inh inconclusive (no result: RE007 growth inh)
Cc1[nH]c2ccc(Br)cc2c1CCNC(=O)c1cc2ccccc2oc1=O	none (no result: RE007 growth inh)
O=[N+]([O-])c1cccc(-c2ccc(/C=N/n3c(-c4ccccc4)n[nH]c3=S)o2)c1	none
CC1(C)Cc2ccccc2-c2n[nH]c(=S)n21	Tb PYK inh 2.8µM (no result: FMDV inh)
O=[N+]([O-])c1cccnc1S(=O)(=O)c1ccccc1	FMDV inh 22.4µM, Sm TGR inh 0.316µM
CCN1CCC(N[C@H]2C[C@@H](C(=O)NC)N(Cc3cccc4ccccc34)C2)CC1	none (no result: Sm TGR inh, Tb PYK inh, RE007 growth inh)
COc1ccc(S(=O)(=O)Nc2cccc(-c3ccc(N4CCCC4)nn3)c2)cc1F	none (no result: RE007 growth inh)
c1ccc(-n2nnnc2Cc2nnnn2-c2ccccc2)cc1	none
c1cc(CNCCc2ccc3c(c2)OCO3)ccn1	Sm TGR inh 44.7µM
C=CCn1c(SCC(=O)/C(C#N)=C(\C)N)nc2sc(CC)cc2c1=O	FMDV inh 22µM
CCN(CCNC(=O)C1CCN(Cc2nc(-c3cccc(Cl)c3)oc2C)CC1)c1ccccc1	FMDV inh 40µM
COc1ccc2ccc(O)c(CN3CCN(S(=O)(=O)c4cccc(C(F)(F)F)c4)CC3)c2c1	FMDV inh inconclusive, Sm TGR inh 2.5µM
C(=Cc1cnc2ccccc2n1)c1ccc2c(c1)OCO2	FMDV inh 1.8µM, Tb PYK inh inconclusive (no result: Sm TGR inh)
Cc1ccc(-c2ccc(/C=C3\C(=O)ON=C3c3ccccc3)o2)c([N+](=O)[O-])c1	Sm TGR inh inconclusive, Tb PYK inh inconclusive
COc1cc(OC)cc(C(=O)NCc2n[nH]c(=S)n2-c2ccccc2OC)c1	Tb PYK inh 11µM (no result: FMDV inh)
CC1=C(C(=O)Nc2ccc(C(=O)N3CCN(c4cccc(Cl)c4)CC3)cc2)SCCO1	none
CCC(=O)Nc1ccc(C(=O)CN2CCC(C)CC2)cc1	Sm TGR inh 32µM (no result: FMDV inh, Tb PYK inh, RE007 growth inh)
Cc1oc(-c2cccc(Cl)c2)nc1CN1CCC(C(=O)NC(C)c2ccccc2)CC1 (stereo not drawn)	FMDV inh 35µM (no result: RE007 growth inh)
CCN(CC)C(=O)/C(C#N)=C/c1cc(O)c(O)c([N+](=O)[O-])c1	none (no result: FMDV inh, Sm TGR inh, RE007 growth inh)
O=C(CCS(=O)(=O)c1ccc(Br)cc1)NCc1ccc(F)cc1	none
O=C(CCCC(=O)NCc1ccc(F)cc1)NCc1ccc(F)cc1	FMDV inh 35µM (no result: Sm TGR inh)
NC(=O)C1CN(S(=O)(=O)c2ccc(Cl)cc2F)c2ccccc2O1 (stereo not drawn)	Sm TGR inh 40µM
Cc1ccc(-c2cc(C(=O)NCCc3ccccc3)c3ccccc3n2)cc1C	none (no result: RE007 growth inh)
COc1cc2c(cc1OC)CN(c1ccc([N+](=O)[O-])cc1Cl)CC2	FMDV inh inconclusive, RE007 growth inh inconclusive
CC(CCc1ccccc1)NS(=O)(=O)c1ccccc1 (stereo not drawn)	none
Cc1ccc(C(=O)NCc2ccco2)cc1S(=O)(=O)N1CCOCC1	none
CCN1/C(=C/c2ccc3cc(C)ccc3[n+]2CC)Sc2ccc3sccc3c21	FMDV inh 35.5µM, Tb PYK inh inconclusive (no result: Sm TGR inh)
COc1ccc(CCNC(=O)CSc2ccc(-c3ccccc3)nn2)cc1	none (no result: FMDV inh, Tb PYK inh, RE007 growth inh)
COC(=O)c1ccc(NC(=O)CSc2nc3cccnc3n2C)cc1	FMDV inh inconclusive
COc1cc(-c2nc3sccn3c2Nc2c(C)cccc2C)ccc1O	Sm TGR inh 1.12µM (no result: RE007 growth inh)
COC(=O)[C@@H]1CCCN1C(=O)c1cc(NC(=O)C2CCC2)c2c(c1)nc(-c1ccncc1)n2C	none (no result: Sm TGR inh, Tb PYK inh, RE007 growth inh)
Cc1ccsc1C(=O)C1CCCN(Cc2cnc(N3CCOCC3)s2)C1 (stereo not drawn)	FMDV inh 25µM
Cc1cc(NO)c(C(C)C)cc1N=O	FMDV inh 22.4µM
Cc1cccc2cc(C3CC(c4ccco4)=NN3S(C)(=O)=O)c(Cl)nc12 (stereo not drawn)	Sm TGR inh 32µM
